Experimental data: PubChem BioAssay (EPA / NIEHS)
Results filed as inconclusive are left out. The source made the active and inactive calls. How the source made its calls, unless noted: active means hit-call score of the fitted dose curve at least 0.9, where 1 is the maximum; inactive means score below 0.9.

Experiments:
[1] = ACEA_ER_80hr: ACEA Biosciences xCELLigence Real-Time Cell Analysis on Estrogen Receptor Agonism for Proliferation (AID 2282667; active means hit-call score of the fitted dose curve at least 0.9, where 1 is the maximum); conditions: T47D proliferation, impedance (xCELLigence), 80 h
How it was run: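 Estrogen-driven proliferation is captured as electrode impedance in T47D cells 80 h after compound addition. Test articles ran at 8 concentrations, 1:4 dilutions from 100 uM final, in two replicate plates.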

[2] = ATG_CRE_CIS: Attagene CIS-FACTORIAL HepG2 Assay for human cAMP Responsive Element (CRE) binding protein 3 (AID 2282926); conditions: HepG2 CRE cis-reporter, Attagene multiplexed mRNA; actives raise or lower the signal
How it was run: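 Liver-derived HepG2, transfected with a CRE-containing reporter panel, exposed 24 h; transcript levels sized and quantified by capillary electrophoresis of labelled amplicons; signal changes either way referenced to vehicle.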

[3] = molecular target: CCAAT/enhancer-binding protein beta (Homo sapiens) (UniProt P17676); experiment: ATG_C_EBP_CIS: Attagene CIS-FACTORIAL HepG2 Assay for human CCAAT/Enhancer Binding Protein (C/EBP) beta (AID 2282927); conditions: HepG2 Attagene cis-factorial transcription factor reporter; actives raise or lower the signal
Sequence of CCAAT/enhancer-binding protein beta (Homo sapiens) (P17676 whole entry, looked up): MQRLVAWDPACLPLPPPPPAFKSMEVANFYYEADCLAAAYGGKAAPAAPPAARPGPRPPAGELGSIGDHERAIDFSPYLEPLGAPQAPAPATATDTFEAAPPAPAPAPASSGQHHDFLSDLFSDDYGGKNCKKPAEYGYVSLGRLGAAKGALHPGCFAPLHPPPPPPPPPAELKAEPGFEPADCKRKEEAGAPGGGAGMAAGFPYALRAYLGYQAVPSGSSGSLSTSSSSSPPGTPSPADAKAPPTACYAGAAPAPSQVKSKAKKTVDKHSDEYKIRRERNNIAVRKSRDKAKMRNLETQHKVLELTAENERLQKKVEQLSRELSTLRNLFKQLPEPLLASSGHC
How it was run: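 Changes in reporter mRNA, rather than exogenous chimeric receptor activity, reflect native C/EBP signalling in transfected HepG2 cells dosed for 24 h; transcripts are detected by RT-PCR and capillary electrophoresis.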

[4] = ATG_CMV_CIS: Attagene CIS-FACTORIAL HepG2 Assay for human CMV (Internal Marker) (AID 2282928); conditions: HepG2 CMV promoter reporter, transcription factor profiling; actives raise or lower the signal;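 further: endpoint acts as a background internal control marker rather than a target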
How it was run: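 Readout: fluorescent reporter cDNA fragments separated by capillary electrophoresis after RT-PCR and HpaI cut. Cells: HepG2 carrying transfected cis-promoter reporter constructs, dosed 24 h. Endpoint serves as background internal-marker control, fit bidirectionally versus DMSO.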

[5] = ATG_DR4_LXR_CIS: Attagene CIS-FACTORIAL HepG2 Assay for human Liver X Receptor (LXR), DR4 submotif (AID 2282929); conditions: HepG2 Attagene DR4 cis-reporter, mRNA transcription; actives raise or lower the signal
How it was run: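 Fluorescence intensity of labelled reporter cDNA fragments, separated by capillary electrophoresis, gives the signal. HepG2 cells bearing cis-regulated reporter constructs were treated 24 h; activity fitted bidirectionally relative to DMSO negative control.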

[6] = molecular target: Aryl hydrocarbon receptor (Homo sapiens) (UniProt P35869); experiment: ATG_Ahr_CIS: Attagene CIS-FACTORIAL HepG2 Assay for human Aryl Hydrocarbon Receptor (Ahr) (AID 2282930); conditions: HepG2 AhR cis-factorial reporter transcription; actives raise or lower the signal
Sequence of Aryl hydrocarbon receptor (Homo sapiens) (P35869 whole entry, looked up): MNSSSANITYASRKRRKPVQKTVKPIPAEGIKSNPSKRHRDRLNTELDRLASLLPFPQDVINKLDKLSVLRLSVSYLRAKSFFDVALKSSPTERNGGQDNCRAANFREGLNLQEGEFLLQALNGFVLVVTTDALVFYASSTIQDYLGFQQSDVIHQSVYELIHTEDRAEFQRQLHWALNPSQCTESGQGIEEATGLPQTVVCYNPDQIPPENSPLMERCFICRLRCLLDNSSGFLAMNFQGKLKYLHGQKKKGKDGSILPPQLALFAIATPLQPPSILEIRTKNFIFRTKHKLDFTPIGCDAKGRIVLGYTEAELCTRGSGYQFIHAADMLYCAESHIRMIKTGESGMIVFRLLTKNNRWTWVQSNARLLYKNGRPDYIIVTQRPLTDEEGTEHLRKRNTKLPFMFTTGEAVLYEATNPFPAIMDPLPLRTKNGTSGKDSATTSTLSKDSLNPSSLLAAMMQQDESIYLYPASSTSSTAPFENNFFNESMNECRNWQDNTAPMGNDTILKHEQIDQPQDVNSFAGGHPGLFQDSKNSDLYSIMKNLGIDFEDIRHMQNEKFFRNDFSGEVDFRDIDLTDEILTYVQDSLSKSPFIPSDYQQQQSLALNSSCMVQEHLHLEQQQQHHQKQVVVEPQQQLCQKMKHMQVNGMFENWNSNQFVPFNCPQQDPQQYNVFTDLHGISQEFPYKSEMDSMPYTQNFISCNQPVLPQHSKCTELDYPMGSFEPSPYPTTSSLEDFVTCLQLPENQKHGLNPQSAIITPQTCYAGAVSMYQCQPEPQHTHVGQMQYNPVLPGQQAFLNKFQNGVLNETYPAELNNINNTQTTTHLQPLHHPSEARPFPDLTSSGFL
How it was run: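 HepG2, transient MRTU (cis) transfection, 24 h exposure. RNA → cDNA → PCR → 6-FAM primer extension → HpaI 2 h 37 C → CE. Fit: bidirectional, DMSO baseline.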

[7] = ATG_AP_1_CIS: Attagene CIS-FACTORIAL HepG2 Assay for human Activator Protein 1 (AP-1) (AID 2282931); conditions: HepG2 Attagene cis-factorial AP-1 reporter mRNA; actives raise or lower the signal
How it was run: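 Multiplexed HepG2 reporter assay, 24 h dosing. mRNA induction detected by RT-PCR plus capillary electrophoresis. Activity fitted in both directions against DMSO.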

[8] = ATG_AP_2_CIS: Attagene CIS-FACTORIAL HepG2 Assay for human Activator Protein 2 (AP-2) (AID 2282932); conditions: HepG2 AP-2 cis-reporter, Attagene transcription factor profiling; actives raise or lower the signal
How it was run: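 Transiently transfected HepG2 cells are exposed to chemical for 24 h. Reporter transcripts are then measured as fluorescence following RT-PCR and capillary separation, and gain- or loss-of-signal is fitted relative to DMSO.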

[9] = ATG_BRE_CIS: Attagene CIS-FACTORIAL HepG2 Assay for human Bone Morphogenetic Protein (BMP) Response Element (BRE) (AID 2282933); conditions: HepG2 BMP response element reporter, Attagene transcription factor profiling; actives raise or lower the signal
How it was run: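 After a 24 h chemical treatment, transiently transfected HepG2 cells were lysed for RNA; reporter transcripts were quantified by fluorescent RT-PCR and capillary electrophoresis, normalised to DMSO.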

[10] = molecular target: Retinoic acid receptor alpha (Homo sapiens) (UniProt P10276); experiment: ATG_DR5_RAR_CIS: Attagene CIS-FACTORIAL HepG2 Assay for human Retinoic Acid Receptor Alpha (RARE), DR5 submotif (AID 2282934); conditions: HepG2 Attagene cis-factorial RARE DR5 reporter, mRNA; actives raise or lower the signal;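 on AC50: reporter responds to endogenous RAR alpha beta and gamma in HepG2 not RARA alone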
Sequence of Retinoic acid receptor alpha (Homo sapiens) (P10276 whole entry, looked up): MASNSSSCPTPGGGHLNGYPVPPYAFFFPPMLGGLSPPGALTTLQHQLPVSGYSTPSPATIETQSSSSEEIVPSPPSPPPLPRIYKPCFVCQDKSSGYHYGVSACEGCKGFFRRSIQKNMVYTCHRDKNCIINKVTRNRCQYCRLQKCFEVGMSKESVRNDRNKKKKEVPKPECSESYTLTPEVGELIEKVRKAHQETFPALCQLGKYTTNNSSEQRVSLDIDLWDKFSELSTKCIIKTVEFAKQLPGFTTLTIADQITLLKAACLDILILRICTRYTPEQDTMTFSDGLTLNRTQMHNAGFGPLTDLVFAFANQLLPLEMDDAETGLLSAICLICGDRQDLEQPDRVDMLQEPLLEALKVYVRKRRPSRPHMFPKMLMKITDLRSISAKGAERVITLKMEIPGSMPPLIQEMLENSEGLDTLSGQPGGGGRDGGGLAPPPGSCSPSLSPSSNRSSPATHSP
How it was run: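 HepG2, transient cis-reporter transfection, 24 h exposure. mRNA readout: RT-PCR, FAM label, HpaI cut, capillary electrophoresis. DMSO baseline, gain/loss fitting.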

Measured: AC50

CCN(CCO)S(=O)(=O)C(F)(F)C(F)(F)C(F)(F)C(F)(F)C(F)(F)C(F)(F)C(F)(F)C(F)(F)F
active: [2] 28.9 µM
inactive: all other assays above

CC(C)Nc1ccc(NC(C)C)c2c1C(=O)c1ccccc1C2=O
not listed: [6]
inactive: all other assays above

CC(C)=CCCC(C)O (stereo not drawn)
not listed: [3] | [6]
inactive: all other assays above

Nc1cc([N+](=O)[O-])cc(Cl)c1O
not listed: [3]
inactive: all other assays above

CC(C)(C)c1cc(CCC(=O)NCCCCCCNC(=O)CCc2cc(C(C)(C)C)c(O)c(C(C)(C)C)c2)cc(C(C)(C)C)c1O
active: [1] 50 µM
not listed: [6]
inactive: all other assays above

CC1=CCC2C(=O)OC(=O)C2C1 (stereo not drawn)
active: [6] 65 µM
inactive: all other assays above

O=C(F)C1(F)C(F)(F)C(F)(F)C(F)(F)C(F)(F)C1(F)F
not listed: [3]
inactive: all other assays above

CCc1cccc(C)c1N(C(=O)C(=O)O)C(C)COC (stereo not drawn)
not listed: [3]
inactive: all other assays above

CCCCCCCCn1sc(Cl)c(Cl)c1=O
active: [1] 0.023 µM | [7] 13.8 µM | [8] 11.1 µM | [10] 5.39 µM
not listed: [6]
inactive: all other assays above

O=C1c2c(O)ccc(Nc3ccc(CCO)cc3)c2C(=O)c2c([N+](=O)[O-])ccc(O)c21
active: [4] 12 µM | [6] 0.896 µM | [7] 17.7 µM
not listed: [3]
inactive: all other assays above

Brc1nc2ccccc2s1
active: [1] 0.0408 µM | [5] 100 µM | [7] 65.1 µM
not listed: [6]
inactive: all other assays above

CC(O)C#CC(C)O (stereo not drawn)
active: [3] 179 µM | [4] 176 µM | [5] 64.9 µM | [6] 72.8 µM | [7] 24.7 µM | [9] 182 µM
inactive: [1] | [2] | [8] | [10]

C[Si](Cl)(Cl)CCC(F)(F)C(F)(F)C(F)(F)C(F)(F)C(F)(F)C(F)(F)F
not listed: [6]
inactive: all other assays above

CN(N=O)C(=O)N[C@@H]1[C@@H](O)[C@H](O)[C@@H](CO)O[C@@H]1O
not listed: [6]
inactive: all other assays above

CCOC(=O)CCC(C)=O
not listed: [6]
inactive: all other assays above

CCCCCCCCCCCCCC[P+](CCCC)(CCCC)CCCC
active: [1] 0.0203 µM | [2] 0.758 µM | [9] 0.745 µM
not listed: [6]
inactive: all other assays above

CCOC(C=C(C)CCC=C(C)C)OCC
not listed: [3] | [6]
inactive: all other assays above

CCN(CC)c1ccc(N=Nc2ccccc2)cc1
active: [1] 50 µM | [7] 72.7 µM | [9] 78.8 µM
not listed: [6]
inactive: all other assays above

CO[Si](C)(CCC(F)(F)C(F)(F)C(F)(F)C(F)(F)C(F)(F)C(F)(F)F)OC
not listed: [3]
inactive: all other assays above

O=c1[nH]cccc1O
inactive: all assays above

C=C(C)C(=O)OCC(F)(F)C(F)(F)C(F)(F)C(F)F
not listed: [3]
inactive: all other assays above

O=C(c1ccccc1)c1ccc(Cl)cc1
not listed: [6]
inactive: all other assays above

O=S(=O)(O)CCC(F)(F)C(F)(F)C(F)(F)C(F)(F)C(F)(F)C(F)(F)C(F)(F)C(F)(F)F
not listed: [3] | [6]
inactive: all other assays above

CC(C)CC=C(C=O)c1ccccc1
active: [1] 24.1 µM | [5] 84.9 µM | [7] 100 µM
inactive: all other assays above

O=C(O)CCC(F)(F)C(F)(F)C(F)(F)F
not listed: [3]
inactive: all other assays above

CCN=c1cc2oc3cc(NCC)c(C)cc3c(-c3ccccc3C(=O)OCC)c-2cc1C
inactive: [4] | [6] | [9] | [10]
active: [1] 0.0353 µM | [2] 11.1 µM | [5] 4.45 µM | [7] 2.75 µM | [8] 11.1 µM

OCC(F)(F)C(F)(F)C(F)(F)C(F)(F)C(F)(F)C(F)(F)CO
active: [1] 0.291 µM
not listed: [6]
inactive: all other assays above

Cc1cc(O)c(C(C)(C)C)cc1C(C)(C)C
active: [4] 9.14 µM | [7] 11.1 µM
not listed: [6]
inactive: all other assays above

O=c1cccc[nH]1
inactive: all assays above

OCC(O)CC(F)(F)C(F)(F)C(F)(F)C(F)(F)C(F)(F)C(F)(F)C(F)(F)C(F)(F)F (stereo not drawn)
not listed: [2] | [3]
inactive: all other assays above

NC(=O)C(F)(F)C(F)(F)C(F)(F)C(F)(F)C(N)=O
not listed: [2]
inactive: all other assays above

CC(C)(C)C(=O)C1C(=O)c2ccccc2C1=O
inactive: [3] | [5] | [8] | [9]
active: [1] 10.4 µM | [4] 30.1 µM | [7] 30.3 µM | [10] 31.9 µM

NS(=O)(=O)C(F)(F)C(F)(F)C(F)(F)C(F)(F)C(F)(F)C(F)(F)F
not listed: [2]
inactive: all other assays above

CO[Si](CCCOCC1CO1)(OC)OC (stereo not drawn)
not listed: [1]
inactive: all other assays above

C=C(C)CCCC
not listed: [2]
inactive: all other assays above

OCC(F)(F)C(F)(F)C(F)(F)CO
not listed: [2]
inactive: all other assays above

CC1=CC2C3C=CC(C3)C2C1C (stereo not drawn)
not listed: [3] | [6]
inactive: all other assays above

CCOC(OCC)OCC
not listed: [2] | [6]
inactive: all other assays above

CCC/C=C/CO
not listed: [1]
inactive: all other assays above

CC(=O)CCC(C)C
not listed: [2]
inactive: all other assays above

CCN(CC)c1ccc2c(c1)Oc1cc(N(CC)CC)ccc1C21OC(=O)c2ccccc21
not listed: [3] | [6]
inactive: all other assays above

CCOC(=O)C1CC(=O)C(=C(O)C2CC2)C(=O)C1 (stereo not drawn)
not listed: [2]
inactive: all other assays above

COCCC(=O)OC
not listed: [2] | [3] | [6]
inactive: all other assays above

CCN(CC)c1ccc(C=O)cc1
active: [1] 0.0998 µM
not listed: [2] | [6]
inactive: all other assays above

Cc1ccc([N+](=O)[O-])c(C)c1
active: [1] 22.4 µM
not listed: [3] | [6]
inactive: all other assays above

O=C=Nc1cccc2c(N=C=O)cccc12
not listed: [2] | [3] | [6]
inactive: all other assays above

CN(C(=O)C(F)(F)C(F)(F)C(F)(F)F)[Si](C)(C)C
not listed: [3] | [6]
inactive: all other assays above

O=C(Cl)c1ccc(Cl)cc1Cl
not listed: [2]
inactive: all other assays above

CCCCCCCCCc1ccc(OCCO)cc1
inactive: [6] | [10]
active: [1] 0.278 µM | [4] 13.3 µM | [5] 19.3 µM | [7] 2.26 µM | [8] 23.2 µM | [9] 7.68 µM

CCOC(=O)CC(=O)C(F)(F)C(F)(F)F
active: [1] 9.87 µM
not listed: [2] | [6]
inactive: all other assays above

Cc1ccc(O)c(-n2nc3ccccc3n2)c1
active: [6] 7.41 µM
not listed: [2]
inactive: all other assays above
